Assay outcomes: PubChem BioAssay, several laboratories
A selection: hits, their analogues and other compounds. The true share with any hit is near 28%.
CYP2C19 inhib: blockers of cytochrome P450 2C19 activity – biochemical, luminescence, ADME assay, primary screen; P33261; hit rate 21% among 96,000; CYP2C19 Supersomes, luciferin-H EGE luminescence, 30 min; inhibition, % at 5 µM; AID 778, 2007;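 active means CYP2C19 inhibition above a set limit at 5 µM in the primary screen, cut at about 50% in these data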;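 further: plate controls were negative control wells for no effect and 2.5 mM tranylcypromine positive control for full effect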
CYP2C9 inhib: blockers of cytochrome P450 2C9 activity – biochemical, luminescence, ADME assay, primary screen. CYP2C9 Supersomes, luciferin-H conversion. inhibition, % at 5 µM. hit rate 20% among 96,000. AID 777, 2007;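 active means blocking of liver enzyme CYP2C9 beyond about 50% at 5 µM, limit read from the data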
CYP2C19 activ: human CYP2C19 activators, primary screen, biochemical, luminescence | Cytochrome P450 2C19 (Homo sapiens), P33261 | recombinant CYP2C19, luciferin-H EGE luminescence; active compounds read high; 0 = fully inhibited enzyme, 1 = untreated enzyme | activation factor at 5 µM | 96,000 tested, under 10 active;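 active means activation factor of at least 2 at 5 µM in the primary screen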;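 further: 0 = wells with 2.5 mM tranylcypromine and 1 = vehicle-only wells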
PLK1 kinase inh: human PLK1 kinase inhibitors, primary screen, biochemical, TR-FRET; Serine/threonine-protein kinase PLK1 (Homo sapiens), P53350; recombinant PLK1 kinase, TR-FRET peptide phosphorylation; inhibition, % at 10 µM; hit rate 0.53% among 97,000;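 active means inhibition of 50% or more in the single-concentration screen; inactive means inhibition below 50%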;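 further: 0% = DMSO max control and 100% = H-89 dihydrochloride min control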
Target sequence (P53350 whole entry, looked up): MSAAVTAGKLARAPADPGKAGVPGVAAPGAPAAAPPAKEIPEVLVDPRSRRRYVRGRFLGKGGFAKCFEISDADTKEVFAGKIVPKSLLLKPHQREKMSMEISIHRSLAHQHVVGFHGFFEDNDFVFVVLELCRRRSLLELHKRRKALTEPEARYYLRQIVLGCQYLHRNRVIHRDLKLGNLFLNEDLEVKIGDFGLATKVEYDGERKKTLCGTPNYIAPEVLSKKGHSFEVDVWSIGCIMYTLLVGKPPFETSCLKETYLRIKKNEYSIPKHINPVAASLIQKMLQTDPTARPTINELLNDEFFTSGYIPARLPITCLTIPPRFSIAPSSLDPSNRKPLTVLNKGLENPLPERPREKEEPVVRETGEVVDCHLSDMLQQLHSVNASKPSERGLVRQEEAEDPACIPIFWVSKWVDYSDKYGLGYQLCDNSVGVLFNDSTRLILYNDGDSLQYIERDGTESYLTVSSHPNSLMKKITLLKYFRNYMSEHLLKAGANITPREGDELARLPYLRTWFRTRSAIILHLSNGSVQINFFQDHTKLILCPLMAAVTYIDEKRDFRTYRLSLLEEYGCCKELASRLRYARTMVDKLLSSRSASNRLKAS
PLK1 PBD inh: Plk1 polo box domain binding inhibitors, primary screen, biochemical, fluorescence polarization; Serine/threonine-protein kinase PLK1 (Homo sapiens), P53350; Plk1 PBD phosphopeptide binding; inhibition, %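 (tested at about 20 µM)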; hit rate 0.13% among 97,000; AID 693, 2007; in the data active means inhibition above about 34%, passing the limit was not always enough
CYP2C9 act: human CYP2C9 activators, primary screen, biochemical, luminescence; Cytochrome P450 2C9 (Homo sapiens), P11712; recombinant CYP2C9, luciferin-H conversion; active compounds read high; factor 1 = untreated enzyme, 0 = blocked; activation factor at 5 µM; hit rate 1.4% among 96,000; AID 1024, 2008;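 active means activation factor of 2 or more for CYP2C9 at a 5 µM dose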;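 further: 0 = sulfaphenazole-blocked wells and 1 = vehicle-only wells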
* marks the source's active call; other numbers are inactive results; nt = not tested or not shown.

SMILES	CYP2C19 inhib	CYP2C9 inhib	CYP2C19 activ	PLK1 kinase inh	PLK1 PBD inh	CYP2C9 act
O=C(Nc1ccc(N2CCCCC2)cc1)c1cncc(Br)c1	26	8	0.7	-15	-8	0.9
O=C(O)Cn1nc(-c2ccccc2)oc1=O	-5	-8	1.1	-1	16	1.1
CCCCn1c(=O)n(CC(=O)Nc2ccc(C)c(Cl)c2)c(=O)c2c1ncn2Cc1ccco1	51*	62*	0.5	nt	nt	0.4
Cn1c(=O)c2c(nc(Oc3ccc4ccccc4c3)n2C)n(C)c1=O	22	19	0.8	-11	-12	0.8
c1coc(CNc2c3c(nc4ncnn24)CCC3)c1	-7	88*	1.1	-4	0	0.1
COc1ccc2nc(NCCCO)[nH]c2c1	nt	nt	nt	-2	9	nt
O=C(COC(=O)CCN1C(=O)c2ccccc2C1=O)Nc1ccc(S(=O)(=O)N2CCCC2)cc1	54*	96*	0.5	0	4	0
O=C1Cc2cccc3cccc1c23	2	-9	1	-6	-17	1.1
CSc1nnnn1-c1cccc(O)c1	22	-142	0.8	-7	7	2.4*
O=C(CN1C(=O)NC2(CCCCCCC2)C1=O)N1CCOCC1	-4	-12	1	-12	-10	1.1
CCOC(=O)c1c(NC(=O)CSc2nnc(-c3ccccc3C)n2C)sc(C(C)=O)c1C	84*	95*	0.2	-14	-34	0.1
Cc1cccc(-c2nnc(SCc3nc4ccccc4[nH]3)n2Cc2ccco2)c1	54*	70*	0.5	-4	-16	0.3
COc1ccc(C(=O)OC(C(=O)c2ccccc2)c2ccccc2)cc1 (stereo not drawn)	58*	78*	0.4	-4	2	0.2
COc1ccc(NC(=O)NCc2ccncc2)c(OC)c1	40	30	0.6	-4	5	0.7
CCOC(=O)C1=C(C)NC(=O)NC1c1ccc(Cl)cc1Cl (stereo not drawn)	68*	13	0.3	-8	12	0.9
CCOc1ccccc1C(=O)N(CN1CCCC1=O)c1cccc(Cl)c1	5	13	0.9	-10	6	0.9
Cc1ccc(/C=C/C(=O)N2CC(C)CC(C)C2)o1 (stereo not drawn)	28	26	0.7	-9	-5	0.7
O=C(O)CN1C(=O)c2cccc(Oc3ccc(Cl)cc3)c2C1=O	-6	45	1.1	8	-6	0.6
COc1ccccc1CO/N=C/c1cccn1-c1nccc(N(C)C)c1C#N	99*	91*	0	-16	0	0.1
CCOC(=O)C1CCN(S(=O)(=O)c2cn(C)c(=O)n(C)c2=O)CC1	-10	-18	1.1	nt	nt	1.2
Cc1cccc2cc(C(c3nnnn3C(C)(C)C)N(Cc3ccco3)CC3CCCO3)c(=O)[nH]c12 (stereo not drawn)	24	56*	0.8	7	-15	0.4
CC(C)CCn1c(N)c(S(=O)(=O)c2cccs2)c2nc3ccccc3nc21	39	85*	0.6	0	18	0.2
OC(CC1CC12c1ccccc1-c1ncccc12)(c1ccccc1)c1ccccc1 (stereo not drawn)	92*	97*	0.1	-7	1	0
COc1ccc(-n2c(Cc3cccn3C)nnc2SCC(=O)NCc2ccc(F)cc2)cc1	89*	40	0.1	nt	nt	0.6
CCOC(=O)Cn1c(=O)oc2cc(S(=O)(=O)Nc3cccc(C)c3)ccc21	50*	54*	0.5	0	-19	0.5
SMILES	CYP2C19 inhib	CYP2C9 inhib	CYP2C19 activ	PLK1 kinase inh	PLK1 PBD inh	CYP2C9 act
CCOC(=O)c1nnn(-c2nonc2N)c1CSc1ccccc1	16	49	0.8	-5	-12	0.5
CCC(C)C1C(C#N)=C(N)Oc2n[nH]c(-c3ccccc3)c21 (stereo not drawn)	53*	16	0.5	-9	-11	0.8
CC(NC(=O)CSc1nc2sc3c(c2c(=O)n1-c1ccccc1)CCCC3)c1ccccc1 (stereo not drawn)	nt	nt	nt	-14	22	nt
Cc1ccc(S(=O)(=O)N(CC(=O)NCc2ccco2)C2CCCCC2)cc1	nt	nt	nt	-12	8	nt
COc1ccc(NC(=O)C2CCN(C(=O)c3ccc(OC)cc3)CC2)cc1	-2	0	1	-7	1	1
Cc1nn(-c2ccccc2)c(Cl)c1/C=N/Nc1ccc(S(=O)(=O)Nc2ccccc2C(=O)O)cc1[N+](=O)[O-]	5	69*	1	2	-4	0.3
CCOc1ccc(Nc2nc(Cc3nnc(SCC(=O)NC4CCCCC4)n3C)cs2)cc1	79*	91*	0.2	-4	-15	0.1
O=C(O)CS(=O)(=O)CC(=O)O	-3	14	1	-23	2	0.9
Cc1ccc(-c2noc(CN(C(=O)CCN3C(=O)c4ccccc4C3=O)C(C)C)n2)cc1	24	31	0.8	-12	12	0.7
Cc1c(C#N)c2ccccc2n1CC(=O)NC(C)c1ccccc1 (stereo not drawn)	87*	59*	0.1	-4	3	0.4
COC(=O)C1=C(C)NC(C)=C(C(=O)OC)C1c1ccc(NC(C)=O)cc1	33	52*	0.7	-18	-14	0.5
O=C(O)c1ccc2c(c1)ncn2C1CCCCC1	-19	-19	1.2	-11	11	1.2
CCOC(=O)C1CCCN(C(=O)c2ccc(CS(=O)(=O)Cc3ccccc3C)o2)C1 (stereo not drawn)	31	37	0.7	-6	-2	0.6
COC(=O)CN(c1ccc(OC)cc1)S(=O)(=O)c1ccc(OC)c(OC)c1	94*	16	0.1	-2	20	0.8
CSc1ccccc1NS(=O)(=O)c1ccccc1	87*	-360	0.1	-9	-4	4.6*
O=C(CSc1nnc(-c2ccncc2)o1)Nc1ccccc1Cl	90*	17	0.1	-5	6	0.8
CC(C)n1cnc2cc(NCc3ccccn3)ccc21	2	18	1	-5	-13	0.8
COc1ccc(C(=O)COC(=O)CCCn2c(=O)oc3ccccc32)cc1	nt	nt	nt	-7	10	nt
O=C(O)CP(=O)(c1ccccc1)c1ccccc1	-5	14	1.1	-7	10	0.9
COc1ccccc1-c1cc(C(F)(F)F)n2ncc(S(=O)(=O)c3ccccc3)c2n1	38	97*	0.6	-9	18	0
CCCCN(C)Cc1c(C)[nH]c2ccc(OCC)cc2c1=O	-15	3	1.2	nt	nt	1
CCOc1ccc(NS(=O)(=O)c2ccc3[nH]cc(C(=O)NCC4CCCO4)c(=O)c3c2)cc1 (stereo not drawn)	nt	nt	nt	2	-8	nt
